First the molecules themselves.
T1: UNK ZnF1-6 (called full-length) (human, UniProt Q9C0B0 30-357)
T1 sequence: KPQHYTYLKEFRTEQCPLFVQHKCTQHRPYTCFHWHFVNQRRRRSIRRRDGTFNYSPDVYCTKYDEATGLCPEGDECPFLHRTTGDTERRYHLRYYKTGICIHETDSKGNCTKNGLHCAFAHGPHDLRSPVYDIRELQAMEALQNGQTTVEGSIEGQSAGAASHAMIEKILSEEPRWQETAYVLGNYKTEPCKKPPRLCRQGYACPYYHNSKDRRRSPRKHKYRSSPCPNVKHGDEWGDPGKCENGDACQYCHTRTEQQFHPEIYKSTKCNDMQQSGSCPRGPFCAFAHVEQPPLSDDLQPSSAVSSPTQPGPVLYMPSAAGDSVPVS

B1: chr16:2708819:2708933:+|3pUTR|ENSG00000167977|unk|total|mutant (ssRNA)
RNA: GGGAGUUCUACAGUCCGACGAUCCUCUCUGGGGAGCUGCUGGCCGCUCCGCGUUGUUUGAUUUUUGACCUUGACACCGCCGACCGGCUUGUGGUUUUUUUAAUUUAAAGAUAUUAAGACUUAAUUCACUAAAAUUUAUUCUAACAACAGAGGAUUGAGCAUCA
B2: ENSG00000168615:stop:overlap|stop_codon|ENSG00000168615|stop_codon|NA|stop_codon (ssRNA)
RNA: GGGAGUUCUACAGUCCGACGAUCCUGGCCAGAAUACCCAAAAUAAUUGGCAGAUGUCAAAUUUGGCUUUCUGUGUUUAUUACUAGAGCAUAAACAUUUCUAGUUUUGUUUGAGUGUUUUACAGUCCUUUUUGGCAGUUAGGUACAACAGAGGAUUGAGCAUCA
B3: chr16:2708819:2708933:+|3pUTR|ENSG00000167977|unk|FALSE|unique (ssRNA)
RNA: B1 RNA with C48U, C49A, C76U, C77A, C79U, C80A, C83U, C84A
B4: chr2:96185838:96185916:-|3pUTR|ENSG00000084090|msi1_unk|FALSE|overlapping (ssRNA)
RNA: GGGAGUUCUACAGUCCGACGAUCUGGGAGACUAAUCCUUUUAGAUAGUAGCUUUUUGAUGCUCAAAACAUCACAUUUAAAUUUAGUUUAAAAAUUUUUUAACUUUUGUGUCAAAUAGGAGUUGAGGAAUUGAGCAGGAUUCUACAACAGAGGAUUGAGCAUCA
B5: chr5:6669452:6669553:+|3pUTR|ENSG00000145545|unk|FALSE|unique (ssRNA)
RNA: GGGAGUUCUACAGUCCGACGAUCCAUCUCAUCUGGAGUUUUUAAAUGCCAUUUGUUUCAGUUGUCUUUAACAACAUAAUAAAUAGACUUUGCCAUUUAACAAGGUAGCUCAAAUUCUUUUACUAAUUGUUACAUCGAAACAUUCAACAGAGGAUUGAGCAUCA
B6: chr2:216672738:216672882:-|3pUTR|ENSG00000115461|msi1|FALSE|unique (ssRNA)
RNA: GGGAGUUCUACAGUCCGACGAUCUUCUCUUAGGCUUUUGUUUCUAUUUCAAACAUACUUUCUUGGUUUUCUAAUGGAGUAUAUAGUUUAGUCAUUUCACAGACUCUGGCCUCCUCUCCUGAAAUCCUUUUGGAUGGGGAAAGGCAACAGAGGAUUGAGCAUCA
B7: chr10:98383567:98383797:-|three_prime_utr|ENSG00000119943|control|control|control (ssRNA)
RNA: GGGAGUUCUACAGUCCGACGAUCCCACCCCUGAAUUCCAAGUGCUCCAUUGGAUCAGCUUCCCAGGAAGUUCAGCUUCGGGUUAGUACAUAAGGCCACCACAAUGCUCAAGAAAUUAUUUUAGAAAAAACGUACGAGUUACAUCAACAGAGGAUUGAGCAUCA
B8: chr12:103777333:103777434:-|3pUTR|ENSG00000111696|msi1|total|mutant (ssRNA)
RNA: GGGAGUUCUACAGUCCGACGAUCUCCUGAACAUUUACGGGCUAUGCAUUGGGAACUGCAGGGGCACAGUGAUGGGCAAAGAUCCGCUGCUUCCAGAAGGCUGAUUUCGUGGGCUCCACAAUGGUAAAACGCUGCUGUGAGUGGCAACAGAGGAUUGAGCAUCA
B9: chr5:160402147:160402258:-|3pUTR|ENSG00000164609|unk|FALSE|unique (ssRNA)
RNA: GGGAGUUCUACAGUCCGACGAUCAUGGUUUACAUUACCGUUUGUUUUCAUUGUGAUUGCCCCUAUGUAACAAUCAUGAAUAUUAGAUUUUUUAAAUUGUAGAAUAUCCUAAUAUUUAUAGCCAGCAGCUGUUACUUUGUUUGUCAACAGAGGAUUGAGCAUCA
B10: chr11:101890673:101891278:-|three_prime_utr|ENSG00000187151|control|control|control (ssRNA)
RNA: GGGAGUUCUACAGUCCGACGAUCGUAAUGCAAGUUCUACAAUGAUAAUAUAUUAAAGAUUUUUAAAAGUUUAUCUUUUCACUUAGUGUUUCAAACAUAUUAGGCAAAAUUUAACUGUAGAUGGCAUUUAGAUGUUAUGAGUUUCAACAGAGGAUUGAGCAUCA
B11: chr14:100278170:100278208:+|3pUTR|ENSG00000100811|msi1_unk|FALSE|overlapping (ssRNA)
RNA: GGGAGUUCUACAGUCCGACGAUCGCUAUCUUAAUUUUGGUUGUAUUCUUUGAUGUUAACACAUUUUGUAUAAUUGUAUCGUAUAGCUGUAUUGAAUCAUGUAGUAUCAAAUAUUAGAUGUGAUUUAAUAGUGUUAAUCAAUUUCAACAGAGGAUUGAGCAUCA
B12: chr7:152122106:152122213:+|3pUTR|ENSG00000178234|unk|total|mutant (ssRNA)
RNA: GGGAGUUCUACAGUCCGACGAUCAGUGGUUUUUAUCUGAUCAGGAACUUGUCAUGAUUUCCUUUCUCCGACUUCACCGGAGACCGUGCUUUAAAAAAAAAAAAAACUUCUAUUAUUUGUUCCGUAUGUUGUAAGCCGAUCAUUCAACAGAGGAUUGAGCAUCA
B13: chr21:14371318:14371404:-|3pUTR|ENSG00000155304|msi1_unk|total|mutant (ssRNA)
RNA: GGGAGUUCUACAGUCCGACGAUCUAUGAAUAACAAUCUGAAGUCUUUUCAUAAAAAAAAUUAAUAAACUUCCGUUGUACAUUCCGCCAGUGUUAUUUGAAGUAUGUAACUUUUAAAAUAUUAAGUGUCUUGUAUGAUCCGAAUCAACAGAGGAUUGAGCAUCA
B14: chr10:121957106:121957207:-|3pUTR|ENSG00000107672|msi1|FALSE|bound_elsewhere (ssRNA)
RNA: GGGAGUUCUACAGUCCGACGAUCUGUAUCGUACAUAUUGUAUGAUUCAACAUUUUUAAAGGCAGAUUGUUUUUAGUAAAAUGUAGCUUUUGAUAGUUAAUAAAUUUGUCAUGGUUGUCUUUGAUUAAAGGAAACUCACCGCCACAACAGAGGAUUGAGCAUCA
B15: chr4:56502255:56502306:+|3pUTR|ENSG00000174780|msi1_unk|FALSE|overlapping (ssRNA)
RNA: GGGAGUUCUACAGUCCGACGAUCAUUUCAGCUGGAGUCUGAAGAUACUUGUUUCUGUUCAAGUCCCACUUUAAAUUAUGUCUUAGGAGACUGAAAGUGGAAUCUUCUGAGCAUUCCUAAAUAUCUGCUUAGAAAUAUCAUGUGCAACAGAGGAUUGAGCAUCA
B16: chr17:61865808:61865921:-|3pUTR|ENSG00000108506|unk|FALSE|unique (ssRNA)
RNA: GGGAGUUCUACAGUCCGACGAUCUUCUAUGAGAAUGAGUUUGUAGCUGUUUCAAAUCAUGAAGUGCAUAGUAUCACAUGUGAUAGAAUAUUUAUAACUUUUUAUUAGAUGCUUAAUGUUCAAUUAAGUAAUUUUGAUGUGAAACAACAGAGGAUUGAGCAUCA
B17: chr7:152122106:152122213:+|3pUTR|ENSG00000178234|unk|FALSE|unique (ssRNA)
RNA: B12 RNA with C67U, C68A, C76U, C77A, C83U, C84A, C121U, C122A, C135U, C136A

Experimental findings from publication PMC12136788 are described below.

Where a chain is given by its changes, count along the chain named. The full ranking holds about 5,800 sequences; the median of “enrichment r” is about 0.68, and the highest 2% start at about 11. Shown is part of a subset that was picked to be rich in the highest values.

The assay deals with T1, UNK ZnF1-6 (called full-length). Description: nsRBNS (natural sequence RNA bind-n-seq); RBNS binding buffer (assumed for nsRBNS): 25 mM Tris pH 7.5, 150 mM KCl, 3 mM MgCl2, 0.01% Triton X-100, 500 ug/ml BSA, 20 U/ml SUPERase-In, 4 C; UNK is unkempt and MSI1 is Musashi-1; names of the RNAs are library labels; protein concentration not given here; high values mean tight binding.
In the case of B1, the binding signal amounted to 2.05 enrichment R.
B2 registered a binding signal of 0.532 enrichment R.
The value for B3 was 14.8 enrichment R; that for B4 was 27.5 enrichment R.
Consider B5, for which the binding signal is 0.535 enrichment R.
The value for B6 was 5.21 enrichment R; that for B7 was 2.25 enrichment R.
The result for B8 reads 0.856 enrichment R; that for B9, 5.04 enrichment R; that for B10, 5.03 enrichment R.
Turning to B11, the binding signal was 14.1 enrichment R.
In turn, B12 gave a binding signal of 0.949 enrichment R.
In turn, B13 returned a binding signal of 0.702 enrichment R.
The molecule B14 came in with a binding signal of 13.5 enrichment R.
The result for B15 reads 0.869 enrichment R.
The value for B16 was 2.51 enrichment R; that for B17 was 35 enrichment R.
